According to ChEMBL document CHEMBL5724796, “Tm Shift (DSF) assay results for EUbOPEN Chemogenomics Library” (2024):

Legend:
Details in all cases: Compound concentration 20.0 uM
[1] = biological target: Tyrosine-protein kinase ABL1 (Homo sapiens) (UniProt P00519)
[2] = biological target: Bromodomain-containing protein 4 (Homo sapiens) (UniProt O60885)
[3] = biological target: Cyclin-dependent kinase 2 (Homo sapiens) (UniProt P24941)
[4] = biological target: Casein kinase I isoform delta (Homo sapiens) (UniProt P48730)
Sequence of Casein kinase I isoform delta (Homo sapiens) (P48730 whole entry, looked up, canonical isoform): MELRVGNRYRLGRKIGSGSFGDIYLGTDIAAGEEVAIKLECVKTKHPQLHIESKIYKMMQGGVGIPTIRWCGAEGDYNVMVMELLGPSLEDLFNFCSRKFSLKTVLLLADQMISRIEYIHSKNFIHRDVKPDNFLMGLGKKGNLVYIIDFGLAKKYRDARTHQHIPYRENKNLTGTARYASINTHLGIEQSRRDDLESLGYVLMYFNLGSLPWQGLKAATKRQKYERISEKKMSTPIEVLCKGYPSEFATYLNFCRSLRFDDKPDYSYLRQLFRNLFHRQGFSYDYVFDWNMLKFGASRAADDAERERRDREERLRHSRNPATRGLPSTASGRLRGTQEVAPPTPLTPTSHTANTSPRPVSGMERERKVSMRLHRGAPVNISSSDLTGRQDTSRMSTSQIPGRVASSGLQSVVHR

[5] = biological target: Glycogen synthase kinase-3 beta (Homo sapiens) (UniProt P49841)
Sequence of Glycogen synthase kinase-3 beta (Homo sapiens) (P49841 whole entry, looked up): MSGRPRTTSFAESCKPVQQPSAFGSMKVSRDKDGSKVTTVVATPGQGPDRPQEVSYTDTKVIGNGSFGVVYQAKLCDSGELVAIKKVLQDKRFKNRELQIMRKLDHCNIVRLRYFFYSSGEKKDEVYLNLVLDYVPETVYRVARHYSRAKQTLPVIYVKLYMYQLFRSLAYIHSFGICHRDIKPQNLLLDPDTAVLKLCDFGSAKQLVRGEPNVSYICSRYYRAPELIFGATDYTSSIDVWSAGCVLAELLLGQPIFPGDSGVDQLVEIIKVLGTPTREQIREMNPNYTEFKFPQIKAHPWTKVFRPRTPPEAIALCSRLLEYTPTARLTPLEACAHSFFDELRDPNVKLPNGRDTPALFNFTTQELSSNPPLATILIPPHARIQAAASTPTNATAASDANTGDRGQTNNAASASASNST

[6] = biological target: Mitogen-activated protein kinase 1 (Homo sapiens) (UniProt P28482)
Sequence of Mitogen-activated protein kinase 1 (Homo sapiens) (P28482 whole entry): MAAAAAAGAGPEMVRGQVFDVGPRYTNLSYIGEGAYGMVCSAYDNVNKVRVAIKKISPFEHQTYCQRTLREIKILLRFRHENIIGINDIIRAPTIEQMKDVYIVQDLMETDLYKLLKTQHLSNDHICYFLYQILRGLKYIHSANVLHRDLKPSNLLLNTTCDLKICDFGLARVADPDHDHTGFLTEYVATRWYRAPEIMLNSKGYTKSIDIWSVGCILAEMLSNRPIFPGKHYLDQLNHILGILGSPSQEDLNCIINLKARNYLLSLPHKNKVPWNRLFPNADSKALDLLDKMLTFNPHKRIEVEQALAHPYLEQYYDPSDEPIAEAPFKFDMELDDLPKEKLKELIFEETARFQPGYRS

[7] = biological target: T1, Aurora kinase A (Homo sapiens) (UniProt O14965)
T1 sequence (whole entry): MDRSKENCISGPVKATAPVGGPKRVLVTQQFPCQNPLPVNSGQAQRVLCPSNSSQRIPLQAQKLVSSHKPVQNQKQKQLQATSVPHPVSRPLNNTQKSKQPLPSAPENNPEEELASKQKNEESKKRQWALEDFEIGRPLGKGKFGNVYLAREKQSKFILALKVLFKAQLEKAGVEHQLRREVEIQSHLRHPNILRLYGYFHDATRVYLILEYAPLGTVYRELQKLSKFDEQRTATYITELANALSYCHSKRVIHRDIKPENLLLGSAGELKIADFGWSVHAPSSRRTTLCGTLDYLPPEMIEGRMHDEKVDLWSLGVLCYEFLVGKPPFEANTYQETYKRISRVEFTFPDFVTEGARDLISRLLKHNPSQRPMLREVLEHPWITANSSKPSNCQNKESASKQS

[8] = biological target: T2, Transcription intermediary factor 1-alpha (Homo sapiens) (UniProt O15164)
T2 sequence (whole entry): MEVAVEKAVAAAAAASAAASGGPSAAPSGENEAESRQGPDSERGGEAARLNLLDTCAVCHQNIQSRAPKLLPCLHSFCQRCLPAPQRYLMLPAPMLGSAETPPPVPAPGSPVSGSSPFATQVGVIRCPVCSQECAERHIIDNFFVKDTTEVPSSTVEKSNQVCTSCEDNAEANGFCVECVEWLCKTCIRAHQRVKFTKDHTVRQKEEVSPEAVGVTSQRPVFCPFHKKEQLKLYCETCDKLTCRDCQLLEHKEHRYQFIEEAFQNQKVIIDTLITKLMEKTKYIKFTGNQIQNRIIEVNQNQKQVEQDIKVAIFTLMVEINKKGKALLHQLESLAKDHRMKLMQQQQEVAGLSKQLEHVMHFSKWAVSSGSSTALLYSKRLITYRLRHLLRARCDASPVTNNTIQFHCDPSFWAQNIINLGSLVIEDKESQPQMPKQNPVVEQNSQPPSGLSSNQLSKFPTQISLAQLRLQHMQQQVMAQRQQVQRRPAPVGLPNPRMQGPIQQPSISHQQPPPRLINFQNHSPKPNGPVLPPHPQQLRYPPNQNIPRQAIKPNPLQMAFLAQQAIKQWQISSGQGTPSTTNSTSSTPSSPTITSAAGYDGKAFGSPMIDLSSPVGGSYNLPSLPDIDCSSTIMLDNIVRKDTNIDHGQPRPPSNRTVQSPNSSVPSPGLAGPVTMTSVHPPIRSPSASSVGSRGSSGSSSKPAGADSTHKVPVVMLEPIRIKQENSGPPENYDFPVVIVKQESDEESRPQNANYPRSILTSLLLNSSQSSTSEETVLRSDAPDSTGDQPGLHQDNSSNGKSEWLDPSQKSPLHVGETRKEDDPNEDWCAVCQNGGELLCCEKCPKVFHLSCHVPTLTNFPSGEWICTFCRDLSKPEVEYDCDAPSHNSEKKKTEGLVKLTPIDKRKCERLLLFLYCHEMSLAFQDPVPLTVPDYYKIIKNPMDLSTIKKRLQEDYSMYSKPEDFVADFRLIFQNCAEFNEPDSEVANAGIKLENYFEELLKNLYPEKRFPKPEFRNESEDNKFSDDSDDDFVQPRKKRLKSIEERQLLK

Sequence of Tyrosine-protein kinase ABL1 (Homo sapiens) (P00519 whole entry): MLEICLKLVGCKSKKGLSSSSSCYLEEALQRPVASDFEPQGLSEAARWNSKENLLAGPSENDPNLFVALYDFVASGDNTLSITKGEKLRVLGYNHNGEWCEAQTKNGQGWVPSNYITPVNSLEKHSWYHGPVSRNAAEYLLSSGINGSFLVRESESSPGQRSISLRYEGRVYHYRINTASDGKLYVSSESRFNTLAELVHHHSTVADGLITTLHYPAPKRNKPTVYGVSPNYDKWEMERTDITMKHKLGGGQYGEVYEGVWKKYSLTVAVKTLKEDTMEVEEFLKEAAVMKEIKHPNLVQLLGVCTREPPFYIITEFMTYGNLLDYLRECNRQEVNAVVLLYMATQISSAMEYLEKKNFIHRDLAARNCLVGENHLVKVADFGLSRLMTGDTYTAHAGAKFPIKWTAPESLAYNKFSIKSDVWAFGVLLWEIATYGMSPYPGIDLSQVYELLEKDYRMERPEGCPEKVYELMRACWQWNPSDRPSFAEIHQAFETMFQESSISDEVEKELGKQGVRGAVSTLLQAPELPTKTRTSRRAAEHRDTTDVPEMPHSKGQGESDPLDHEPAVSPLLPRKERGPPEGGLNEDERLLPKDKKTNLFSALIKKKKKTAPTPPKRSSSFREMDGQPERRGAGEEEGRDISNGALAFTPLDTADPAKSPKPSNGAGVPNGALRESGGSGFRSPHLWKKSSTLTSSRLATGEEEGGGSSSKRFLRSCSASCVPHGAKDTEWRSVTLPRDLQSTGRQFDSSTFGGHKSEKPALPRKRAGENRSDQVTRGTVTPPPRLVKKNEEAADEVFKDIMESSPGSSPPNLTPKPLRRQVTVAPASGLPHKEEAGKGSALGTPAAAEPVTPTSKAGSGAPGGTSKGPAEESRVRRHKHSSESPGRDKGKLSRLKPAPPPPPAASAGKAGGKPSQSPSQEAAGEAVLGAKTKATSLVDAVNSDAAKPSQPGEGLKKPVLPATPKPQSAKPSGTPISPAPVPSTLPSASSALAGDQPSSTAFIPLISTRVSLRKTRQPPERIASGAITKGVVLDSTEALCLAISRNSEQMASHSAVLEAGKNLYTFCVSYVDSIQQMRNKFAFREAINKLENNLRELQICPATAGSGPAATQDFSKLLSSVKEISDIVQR

Compound | ΔTm [1] [°C] | ΔTm [2] [°C] | ΔTm [3] [°C] | ΔTm [4] [°C] | ΔTm [5] [°C] | ΔTm [6] [°C] | ΔTm [7] [°C] | ΔTm [8] [°C]
C[C@@H]1CCC[C@H](C)N1NC(=O)c1ccc(Cl)c(S(N)(=O)=O)c1 | 0.07 | -0.69 | 0.04 | -0.23 | -0.93 | 0.04 | -1.59 | 0.4
N#C[C@@H]1C[C@@H]2C[C@@H]2N1C(=O)[C@@H](N)C12CC3CC(CC(O)(C3)C1)C2 | 0.22 | 0.38 | 0.24 | -0.14 | -0.19 | 0.33 | -2.27 | 1.46
N[C@@H](CC(=O)N1CCN(C(c2ccc(F)cc2)c2ccc(F)cc2)CC1)C(=O)N1Cc2ccccc2C1 | -0.03 | 0.11 | -3.61 | -0.26 | 0 | 0 | 0 | -6.21
C[C@H](Nc1cc(Cl)nc2c1cnn2[C@@H]1O[C@H](COP(=O)(O)CP(=O)(O)O)[C@@H](O)[C@H]1O)c1ccccc1F | 1.24 | -1.43 | -0.1 | 0.27 | 1 | -0.38 | 1.74 | -0.82
O=C1c2ccccc2C(=O)c2oc(-c3ccccc3)nc21 | 0.27 | -2.65 | 0.44 | -0.2 | 0.18 | -0.09 | -2.45 | 1.13
CN(CC[C@@H](Oc1ccc(-c2ccccc2)cc1)c1ccc(F)cc1)CC(=O)O | 0.28 | -0.22 | -0.22 | 0.15 | -0.98 | 0.32 | -1.2 | 2.77
Cn1nc2c(=O)n(CC3(O)CCN(C(=O)C[C@H](c4ccccc4)C(F)(F)F)CC3)cnc2c1-c1ccc(CN)cc1 | 0.68 | -2.51 | 0.12 | -0.82 | -0.57 | 0.17 | -1.86 | -0.47
CC(=O)Nc1ccc(-c2cc(-c3ccccc3)nc3cc(C(=O)NCCCn4ccnc4)nn23)cc1 | 0.52 | 1.46 | -0.15 | 1.15 | -0.59 | 0.9 | -0.25 | -2.15
CCCCCCCCCCCCC/C=C/[C@@H](O)[C@H](CO)NC(=O)CCl | 0.07 | -0.55 | -0.22 | 2.15 | -0.08 | 1.33 | 0.17 | -0.39
O=C1/C(=N/Nc2ccc(S(=O)(=O)O)cc2)C(c2ccc([N+](=O)[O-])cc2)=NN1c1ccccc1 | 1.16 | -0.38 | -0.28 | 0.56 | -2.61 | 0 | -0.73 | -0.32
CCCCCCCCCCCCC/C=C/[C@@H](O)[C@H](CO)NC(=O)CBr | 0.2 | -6.16 | -4.16 | -9.74 | -9.26 | 0.47 | -14.4 | -2.18
C[C@]12CCCN1CC1=NNC(=O)c3cc(F)cc4[nH]c2c1c34 | 0.67 | 2.16 | 2.04 | 1.06 | 8.59 | 0.1 | 1.26 | 0
CCCc1nc(C)c2c(C)nc3ccc(OC)nc3n12 | 1.04 | -3.02 | -0.07 | 2.7 | 1.39 | 0.58 | -1.87 | 0.69
NCCCOc1cc2ccccc2cc1C(=O)NCCOc1cc2ccccc2cc1C(=O)Nc1ccc(Cl)cc1O | 0.27 | -4.42 | -1.85 | 0.11 | -2.72 | -1.61 | -3.9 | -0.59
Cc1nn(CC(F)(F)F)cc1Nc1ncc(Br)c(NCc2ccc(S(N)(=O)=O)cc2)n1 | 2.53 | -2.79 | 0.52 | 0.99 | -0.15 | 2.84 | 6.65 | 1.38
CN(C)CCCN(CC[C@H](N)C(=O)O)C[C@H]1O[C@@H](n2cnc3c(N)ncnc32)[C@H](O)[C@@H]1O | 0.32 | -2.2 | -0.1 | 0.02 | -1.16 | 0.04 | -0.74 | -1.49
CCCc1nc(C)c2c(=O)nc(-c3cc(S(=O)(=O)N4CCN(CC)CC4)ccc3OCC)[nH]n12 | 0.09 | 1.95 | 1 | 0.05 | -1.14 | 0.18 | -2.18 | 1.86
Cc1cc(/N=N/c2ccc(S(=O)(=O)Nc3ccccn3)cc2)c(N)cc1O | 0.27 | 9 | 1.3 | -0.2 | -0.93 | 0.31 | -2.28 | 1
Nc1ccc(-c2cccs2)cc1NC(=O)c1ccc(NC=O)cc1 | 0.87 | 2.75 | 1.18 | -0.53 | -0.36 | 0.54 | 0.14 | 1.27
CC/C(=C(/CC)c1ccc(O)cc1)c1ccc(O)cc1 | -0.96 | -4.78 | -5.57 | -0.81 | -3.54 | -12.2 | -1.78 | 1.49
CCc1nc2c(C)cc(N3CCN(CC(=O)N4CC(O)C4)CC3)cn2c1N(C)c1nc(-c2ccc(F)cc2)c(C#N)s1 | 0.01 | 2.78 | 0.06 | 0.35 | -0.27 | 0.06 | -2.2 | 0.03
